# Data published in PubChem BioAssay (Tox21).
# “And” between values parts separate entries of the source, which are not always exact repeats. Equal entries are not always repeated. Records with an inconclusive call do not appear. Where a call stands in place of a potency, no number is given. More than one record can exist for a structure, and the calls need not agree. The source made the active and inactive calls. Unless noted, calls follow the shape of the dose curve; as a rule, active = well fitted curve in the direction sought with a large enough effect in the repeat runs; inconclusive = weak or mixed curves; inactive = no such curve, though single readings can be large; an effect the other way counts as inactive or inconclusive.
# Columns and labels:
# [1] = qHTS assay to identify small molecule agonists of the sonic hedgehog signaling (Shh) pathway (AID 1259368; calls by dose curve;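 also: NIH/3T3-derived 3T3Gli1-Luc cells carrying a stable Gli1-driven firefly luciferase reporter; series mostly up to about 92 µM; nearly all actives have a fitted effect of over 15% in size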)
# Procedure, shortened: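 Read-out: firefly luciferase luminescence from a Gli1 response element reporter stably integrated in NIH/3T3-derived 3T3Gli1-Luc cells, measured 30 min at room temperature after reagent addition. Compound exposure lasted 24 hr at 37 C, 5% CO2.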
# [2] = qHTS assay to identify small molecule antagonists of the sonic hedgehog signaling (Shh) pathway (AID 1259369; calls by dose curve; also: nearly all actives have a fitted effect of over 45% in size; also: potency is read from the fitted curve at half-maximal effect)
# Procedure, shortened: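 Luminescence readout: firefly Luc under Gli1 response element in 3T3Gli1-Luc cells (NIH/3T3 clone). Antagonist mode, stimulation by conditioned medium; compound exposure 24hr at 37 C, 5% CO2.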
# [3] = target: Estrogen receptor beta (Homo sapiens) (UniProt Q92731); experiment: qHTS assay to identify small molecule agonists of the estrogen receptor beta (ER-beta) signaling pathway (AID 1259377; active = well fitted activation curve with a large enough effect in the signal ratio in the repeat runs, not every such curve was filed as active; the % refers to the signal ratio)
# Chain of Estrogen receptor beta (Homo sapiens) (Q92731 whole entry, looked up): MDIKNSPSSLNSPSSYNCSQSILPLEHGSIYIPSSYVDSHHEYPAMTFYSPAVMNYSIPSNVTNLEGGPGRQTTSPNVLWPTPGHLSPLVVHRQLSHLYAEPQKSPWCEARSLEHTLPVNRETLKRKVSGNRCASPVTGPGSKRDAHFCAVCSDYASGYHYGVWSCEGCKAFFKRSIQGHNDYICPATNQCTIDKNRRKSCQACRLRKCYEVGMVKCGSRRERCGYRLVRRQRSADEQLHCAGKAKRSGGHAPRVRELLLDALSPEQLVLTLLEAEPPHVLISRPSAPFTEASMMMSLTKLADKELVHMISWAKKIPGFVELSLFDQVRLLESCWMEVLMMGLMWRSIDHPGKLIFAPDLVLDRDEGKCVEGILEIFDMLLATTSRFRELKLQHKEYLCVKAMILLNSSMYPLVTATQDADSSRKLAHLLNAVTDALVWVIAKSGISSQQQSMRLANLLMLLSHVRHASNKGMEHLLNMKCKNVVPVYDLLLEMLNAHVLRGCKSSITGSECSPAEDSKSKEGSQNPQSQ
# Procedure, shortened: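 Read-out: beta-lactamase FRET fluorescence. Cell line: ER-beta-UAS-bla HEK293T in 2% charcoal-stripped FBS. Exposure: 16 hr at 37C. Substrate step: 2 h at room temperature.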
# [4] = target: Estrogen receptor beta (Homo sapiens) (UniProt Q92731); experiment: qHTS assay to identify small molecule antagonists of the estrogen receptor beta (ER-beta) signaling pathway (AID 1259378; active = well fitted inhibition curve with a large enough effect in the signal ratio in the repeat runs, not every such curve was filed as active; the % refers to the signal ratio; also: potency is read from the fitted curve at half-maximal effect)
# Procedure, shortened: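 ER-beta-UAS-bla HEK293T cells in 2% charcoal-stripped FBS medium treated with compound plus 1nM final 17-beta-estradiol for 16 hr at 37C. Beta-lactamase reporter read by FRET substrate fluorescence after 2 hours at room temperature.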
# [5] = qHTS assay to identify small molecule antagonists of the estrogen receptor beta (ER-beta) signaling pathway - cell viability counter screen (AID 1259382); also: series mostly up to about 92 µM; nearly all actives have a fitted effect of over 55% in size
# Procedure, shortened: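 Luminescent ATP read-out (CellTiter-Glo, 30 min, RT) taken in the same wells as the bla reporter assay. HEK293T ER-beta-UAS-bla cells in 2% charcoal-stripped FBS were exposed to compounds with 1nM E2 for 16 hr at 37C.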
# [6] = qHTS assay to identify small molecule agonists or antagonists of the thyroid stimulating hormone receptor (TSHR) signaling pathway - wild type cell line counter screen (AID 1259384; calls by dose curve)
# Procedure, shortened: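 Wild-type Hek293 cells, 800/well, 18 h at 37C, then compound with Ro20-1724 for 30 min RT. cAMP by HTRF (cAMP-d2/anti-cAMP cryptate), 1 h RT, fluorescence read. 15 concentrations, triplicates.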
# [7] = target: Thyrotropin receptor (Homo sapiens) (UniProt P16473); experiment: qHTS assay to identify small molecule antagonists of the thyroid stimulating hormone receptor (TSHR) signaling pathway (AID 1259385; calls by dose curve; also: nearly all actives have a fitted effect of over 20% in size)
# Chain of Thyrotropin receptor (Homo sapiens) (P16473 whole entry, looked up): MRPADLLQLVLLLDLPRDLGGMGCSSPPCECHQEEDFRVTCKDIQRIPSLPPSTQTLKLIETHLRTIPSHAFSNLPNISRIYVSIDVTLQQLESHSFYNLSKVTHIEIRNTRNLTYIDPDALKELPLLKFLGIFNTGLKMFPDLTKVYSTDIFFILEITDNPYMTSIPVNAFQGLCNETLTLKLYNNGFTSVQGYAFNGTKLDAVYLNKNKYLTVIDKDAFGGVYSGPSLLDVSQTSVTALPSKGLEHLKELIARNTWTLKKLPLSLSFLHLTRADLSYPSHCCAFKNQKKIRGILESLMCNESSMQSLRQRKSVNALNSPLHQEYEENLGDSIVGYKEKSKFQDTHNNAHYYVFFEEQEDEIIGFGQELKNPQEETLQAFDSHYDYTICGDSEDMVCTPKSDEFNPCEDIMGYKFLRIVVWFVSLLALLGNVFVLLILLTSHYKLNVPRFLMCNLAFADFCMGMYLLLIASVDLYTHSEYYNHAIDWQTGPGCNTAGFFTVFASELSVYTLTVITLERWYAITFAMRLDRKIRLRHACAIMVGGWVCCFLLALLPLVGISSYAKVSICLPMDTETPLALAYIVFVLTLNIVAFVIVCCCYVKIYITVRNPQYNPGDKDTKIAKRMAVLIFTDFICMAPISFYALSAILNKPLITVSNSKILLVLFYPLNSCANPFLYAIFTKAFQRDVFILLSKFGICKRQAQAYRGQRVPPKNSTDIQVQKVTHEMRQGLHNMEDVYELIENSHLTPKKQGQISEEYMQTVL
# Procedure, shortened: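 TSHR-HEK293 cells (800/well) plated 18 h, then compounds with Ro20-1724 and TSH at 1.5 ng/mL final, 30 min at room temperature. cAMP quantified by HTRF (cAMP-d2/anti-cAMP-cryptate, 1 h); 15 concentrations in triplicate.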
# [8] = qHTS assay to identify small molecule agonists of the estrogen receptor alpha (ER-alpha) signaling pathway in the presence of an antagonist - cell viability counter screen (AID 1259386);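 also: series mostly up to about 92 µM; cells exposed to compounds for 22 h at 37 °C before the viability read; nearly all actives have a fitted effect of over 30% in size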
# Procedure, shortened: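 Read-out: CellTiter-Fluor fluorescence after 1hr reagent incubation, measured in the same wells as the luciferase readout. VM7Luc4E2 cells were exposed to 15 compound concentrations with 10.0nM ICI-182,780 for 22hr at 37C.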
# [9] = qHTS assay to identify small molecule agonists of the progesterone receptor (PR) signaling pathway - cell viability counter screen (AID 1346799; calls by dose curve; also: nearly all actives have a fitted effect of over 45% in size)
# Procedure, shortened: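 Here, 3,000 PR-UAS-bla HEK293T cells per well were treated with compounds for 16 hr after a 6 hr preincubation at 37C and 5% CO2; cell viability is the CellTiter-Glo luminescence signal.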
# [10] = qHTS assay to identify small molecule antagonists of the TGF-beta/Smad signaling pathway - cell viability counter screen (AID 1346824); also: nearly all actives have a fitted effect of over 50% in size
# Procedure, shortened: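 SBE-bla HEK 293T cells, incubated overnight, then compound plus 0.25 ng/mL TGF-beta1 (stock added) for 5 hr at 37 C. Viability was read in the same wells by CellTiter-Glo luminescence after 30 min at room temperature.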
# [11] = qHTS assay to identify small molecule agonists of the TGF-beta/Smad signaling pathway - cell viability counter screen (AID 1346829); also: top concentration of the series differs between compounds; nearly all actives have a fitted effect of over 45% in size
# Procedure, shortened: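 Cytotoxicity counter screen: CellTiter-Glo luminescence (30 min, room temperature) measured in the SBE-bla HEK 293T reporter wells after 5 hr compound treatment at 37 C and the 2 hr substrate step.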
# [12] = qHTS assay to identify small molecule agonists of the TGF-beta/Smad signaling pathway (AID 1346859; active = well fitted activation curve with a large enough effect in the signal ratio in the repeat runs, not every such curve was filed as active; the % refers to the signal ratio; also: series mostly up to about 77 µM)
# Procedure, shortened: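 Each well held 4,000 SBE-bla HEK 293T cells incubated overnight before compound addition; 5 hr later the cleavable FRET substrate went on for 2 hr at room temperature, and fluorescence was read at two emissions.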
# [13] = target: Thyrotropin-releasing hormone receptor (Homo sapiens) (UniProt P34981); experiment: qHTS assay to identify small molecule antagonists of the thyrotropin-releasing hormone receptor (TRHR) signaling pathway (AID 1346877; active = well fitted inhibition curve with a large enough effect in the repeat runs, not every such curve was filed as active; also: series mostly up to about 51 µM)
# Chain of Thyrotropin-releasing hormone receptor (Homo sapiens) (P34981 whole entry, looked up): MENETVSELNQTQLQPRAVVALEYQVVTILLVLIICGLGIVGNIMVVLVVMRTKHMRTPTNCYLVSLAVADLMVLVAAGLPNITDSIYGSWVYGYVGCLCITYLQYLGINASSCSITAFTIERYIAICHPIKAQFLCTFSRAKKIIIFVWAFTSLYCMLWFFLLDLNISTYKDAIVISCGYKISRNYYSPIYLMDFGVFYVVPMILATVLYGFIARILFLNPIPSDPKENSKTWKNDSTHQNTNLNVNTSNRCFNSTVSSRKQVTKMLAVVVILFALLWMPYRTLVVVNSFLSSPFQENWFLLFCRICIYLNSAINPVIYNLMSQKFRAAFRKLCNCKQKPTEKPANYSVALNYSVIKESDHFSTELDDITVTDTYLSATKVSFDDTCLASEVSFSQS
# Procedure, shortened: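 HEK293/TRHR cells, 18 h, 37 °C; Ca2+ dye 2 h; cpd 5 min RT; TRH 1 nM final; fluorescence read 3 min, 1 s intervals; 15 concs, triplicate.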
# [14] = qHTS assay to identify small molecule agonists of the androgen receptor (AR) signaling pathway in the presence of an antagonist - cell viability counter screen (AID 1259379);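 also: MDA-kb2 human breast cancer cells carrying an MMTV luciferase reporter; series mostly up to about 92 µM; nearly all actives have a fitted effect of over 25% in size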
# Procedure, shortened: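 Viability counter screen: CellTiter-Fluor fluorescence, measured in the same wells as the luciferase read-out. MDA-kb2 cells, 3,000/well, with nilutamide at 3.0uM final and compounds at 15 concentrations, 16 hr at 37C, 0% CO2.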
# [15] = target: Estrogen receptor (Homo sapiens) (UniProt P03372); experiment: qHTS assay to identify small molecule agonists of the estrogen receptor alpha (ER-alpha) signaling pathway in the presence of an antagonist (AID 1259383; calls by dose curve; also: top concentration of the series differs between compounds; nearly all actives have a fitted effect of over 15% in size)
# Chain of Estrogen receptor (Homo sapiens) (P03372 whole entry, looked up): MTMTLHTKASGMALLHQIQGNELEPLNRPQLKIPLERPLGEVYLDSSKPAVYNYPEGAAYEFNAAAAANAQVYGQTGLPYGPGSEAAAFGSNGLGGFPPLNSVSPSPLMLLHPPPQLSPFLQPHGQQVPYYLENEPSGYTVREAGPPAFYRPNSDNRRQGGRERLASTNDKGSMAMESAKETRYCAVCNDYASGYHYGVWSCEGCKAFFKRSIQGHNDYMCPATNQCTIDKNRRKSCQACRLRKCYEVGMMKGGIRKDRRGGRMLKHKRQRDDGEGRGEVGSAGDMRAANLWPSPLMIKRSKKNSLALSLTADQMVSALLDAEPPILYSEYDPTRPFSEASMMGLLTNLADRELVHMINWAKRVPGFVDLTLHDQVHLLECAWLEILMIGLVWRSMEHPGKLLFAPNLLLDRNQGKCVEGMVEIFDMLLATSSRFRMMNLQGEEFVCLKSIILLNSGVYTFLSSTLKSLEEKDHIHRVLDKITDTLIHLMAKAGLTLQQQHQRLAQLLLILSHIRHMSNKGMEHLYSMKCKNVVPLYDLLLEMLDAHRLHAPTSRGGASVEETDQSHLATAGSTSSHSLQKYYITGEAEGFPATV
# Procedure, shortened: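 Luciferase luminescence (ONE-Glo, 30min at room temperature) measured in VM7Luc4E2 cells after 22hr compound exposure at 15 concentrations, with 10.0nM ICI-182,780 final present; cells express endogenous ER-alpha and carry four EREs upstream of luciferase.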
# [16] = target: Progesterone receptor (Homo sapiens) (UniProt P06401); experiment: qHTS assay to identify small molecule agonists of the progesterone receptor (PR) signaling pathway (AID 1346784; calls by dose curve; also: nearly all actives have a fitted effect of over 30% in size)
# Chain of Progesterone receptor (Homo sapiens) (P06401 whole entry, looked up): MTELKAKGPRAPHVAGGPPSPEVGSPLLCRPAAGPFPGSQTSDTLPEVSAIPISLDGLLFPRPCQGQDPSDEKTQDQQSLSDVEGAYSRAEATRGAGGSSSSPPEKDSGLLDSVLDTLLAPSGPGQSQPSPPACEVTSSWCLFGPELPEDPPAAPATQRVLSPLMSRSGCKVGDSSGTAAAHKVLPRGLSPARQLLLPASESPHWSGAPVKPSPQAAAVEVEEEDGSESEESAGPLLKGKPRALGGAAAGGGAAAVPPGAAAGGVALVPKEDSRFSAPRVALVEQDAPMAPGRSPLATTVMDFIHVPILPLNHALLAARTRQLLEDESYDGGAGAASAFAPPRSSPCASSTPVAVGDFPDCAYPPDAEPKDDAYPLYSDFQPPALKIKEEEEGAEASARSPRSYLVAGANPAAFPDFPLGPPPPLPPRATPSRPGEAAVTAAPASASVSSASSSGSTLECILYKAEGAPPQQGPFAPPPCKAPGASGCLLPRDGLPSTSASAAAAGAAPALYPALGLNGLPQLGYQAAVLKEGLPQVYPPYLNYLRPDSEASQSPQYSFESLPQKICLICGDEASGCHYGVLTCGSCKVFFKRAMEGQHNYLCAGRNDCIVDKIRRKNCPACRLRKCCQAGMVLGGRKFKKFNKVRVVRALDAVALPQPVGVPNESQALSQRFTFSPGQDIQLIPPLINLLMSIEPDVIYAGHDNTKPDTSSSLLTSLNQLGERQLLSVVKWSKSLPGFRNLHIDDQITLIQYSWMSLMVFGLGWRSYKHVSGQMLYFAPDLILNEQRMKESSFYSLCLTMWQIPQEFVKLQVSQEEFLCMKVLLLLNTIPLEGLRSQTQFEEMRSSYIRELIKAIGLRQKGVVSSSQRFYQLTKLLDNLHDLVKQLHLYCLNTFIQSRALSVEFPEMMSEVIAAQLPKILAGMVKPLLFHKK
# Procedure, shortened: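 Compounds were tested for PR agonism in HEK 293T cells bearing a beta-lactamase gene under UAS control. Treatment lasted 16 hr at 37C; signal came from fluorescence of a FRET substrate.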
# [17] = target: Progesterone receptor (Homo sapiens) (UniProt P06401); experiment: qHTS assay to identify small molecule antagonists of the progesterone receptor (PR) signaling pathway (AID 1346795; active = well fitted inhibition curve with a large enough effect in the signal ratio in the repeat runs, not every such curve was filed as active; the % refers to the signal ratio; also: potency is read from the fitted curve at half-maximal effect)
# Procedure, shortened: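 In HEK293T cells bearing the PR-UAS-bla reporter, compound effects on promegestone-driven (1 nM) beta-lactamase expression are assessed after 16 hr using a fluorescent FRET substrate incubated 2 hr at room temperature.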
# [18] = qHTS assay to identify small molecule antagonists of the progesterone receptor (PR) signaling pathway - cell viability counter screen (AID 1346798); also: nearly all actives have a fitted effect of over 50% in size; also: potency is read from the fitted curve at half-maximal effect
# Procedure, shortened: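 Following a 4 hr attachment, PR-UAS-bla HEK293T cells in charcoal-stripped FBS medium were exposed to compounds with R5020 for 16 hr; CellTiter-Glo was added and luminescence read after 30 min at room temperature.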
# [19] = qHTS assay to identify small molecule agonists of the estrogen receptor beta (ER-beta) signaling pathway - cell viability counter screen (AID 1259380); also: nearly all actives have a fitted effect of over 30% in size
# Procedure, shortened: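 Luminescence read-out (CellTiter-Glo, 30 min, room temp) taken in the same wells as the beta-lactamase reporter assay; ER-beta-UAS-bla HEK293T cells exposed to DMSO-dissolved compounds for 16 hr at 37C in 2% charcoal-stripped FBS medium.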
# [20] = target: Androgen receptor (Homo sapiens) (UniProt P10275); experiment: qHTS assay to identify small molecule agonists of the androgen receptor (AR) signaling pathway in the presence of an antagonist (AID 1259381; calls by dose curve; also: nearly all actives have a fitted effect of over 15% in size)
# Chain of Androgen receptor (Homo sapiens) (P10275 whole entry, looked up): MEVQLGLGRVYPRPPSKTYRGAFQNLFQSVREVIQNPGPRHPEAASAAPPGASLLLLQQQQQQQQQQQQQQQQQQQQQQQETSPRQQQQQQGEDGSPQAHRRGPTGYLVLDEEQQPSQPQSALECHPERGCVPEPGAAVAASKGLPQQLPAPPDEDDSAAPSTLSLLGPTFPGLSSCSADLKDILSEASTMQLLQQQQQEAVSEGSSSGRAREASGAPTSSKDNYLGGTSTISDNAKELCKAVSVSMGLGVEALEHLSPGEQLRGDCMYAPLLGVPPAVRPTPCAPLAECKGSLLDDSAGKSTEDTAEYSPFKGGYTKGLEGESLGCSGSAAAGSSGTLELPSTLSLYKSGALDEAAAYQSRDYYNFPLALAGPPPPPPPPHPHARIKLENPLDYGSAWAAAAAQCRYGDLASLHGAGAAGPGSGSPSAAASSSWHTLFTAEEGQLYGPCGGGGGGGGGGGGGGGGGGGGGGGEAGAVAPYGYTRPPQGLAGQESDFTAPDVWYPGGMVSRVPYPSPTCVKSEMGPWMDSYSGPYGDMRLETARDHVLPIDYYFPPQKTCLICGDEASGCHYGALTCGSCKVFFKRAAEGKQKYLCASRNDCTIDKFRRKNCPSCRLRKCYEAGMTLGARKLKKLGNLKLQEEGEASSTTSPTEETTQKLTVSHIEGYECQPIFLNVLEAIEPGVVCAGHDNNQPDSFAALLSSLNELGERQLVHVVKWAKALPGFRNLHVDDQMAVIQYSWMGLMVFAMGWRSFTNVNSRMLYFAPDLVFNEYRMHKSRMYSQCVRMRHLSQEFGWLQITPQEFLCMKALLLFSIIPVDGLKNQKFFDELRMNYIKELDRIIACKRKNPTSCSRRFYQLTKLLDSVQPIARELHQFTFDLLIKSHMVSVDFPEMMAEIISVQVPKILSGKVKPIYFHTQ
# Procedure, shortened: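 Luciferase read-out (ONE-Glo, 30min room temperature) in MDA-kb2 MMTV-reporter cells; agonist mode run in presence of AR antagonist nilutamide, 3.0uM final. Compounds tested as 15-point series, 16hr exposure at 37C, 0% CO2.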
SMILES,Potency [1],Potency [2],Potency [3],Potency [4],Potency [5],outcome [6],Potency [7],Potency [8],Potency [9],Potency [10],Potency [11],outcome [12],Potency [13],Potency [14],Potency [15],Potency [16],Potency [17],Potency [18],Potency [19],Potency [20]
S=C=NCc1ccccc1,inactive,inactive,inactive,49.1 µM (active),inactive,inactive,inactive,inactive,inactive,inactive,inactive,inactive,inactive,–,–,–,–,–,–,–
ClCc1ccccc1,inactive,inactive,inactive,inactive,inactive,inactive,inactive,inactive,–,inactive,inactive,inactive,–,inactive,inactive,inactive,inactive,inactive,–,–
CCc1ccc(C(=O)NN(C(=O)c2cc(C)cc(C)c2)C(C)(C)C)cc1,inactive,inactive,inactive,–,inactive,inactive,inactive,–,–,inactive,inactive,–,inactive,inactive,inactive,–,–,inactive,inactive,–
CC(=O)[C@H]1CC[C@H]2[C@@H]3CC[C@H]4C[C@](C)(O)CC[C@]4(C)[C@H]3CC[C@]12C,inactive,inactive,inactive,2.11 µM (active),–,inactive,inactive,inactive,–,inactive,inactive,–,inactive,inactive,inactive,inactive,inactive,inactive,inactive,–
CCOP(=S)(OCC)Oc1cc(Cl)c(Br)cc1Cl,inactive,inactive,inactive,–,inactive,inactive,inactive,inactive,inactive,–,inactive,inactive,–,inactive,inactive,inactive,–,inactive,inactive,–
COC(N)=O,inactive,inactive,inactive,inactive,inactive,–,–,inactive,–,inactive,inactive,inactive,–,inactive,inactive,–,–,43.3 µM (active),–,–
CCCCOC(=O)c1ccccc1C(=O)OCc1ccccc1,inactive,inactive and 19.3 µM (active),inactive,6.1 µM (active) and 9.15 µM (active),inactive,inactive,inactive,inactive,inactive,inactive,inactive,inactive,inactive,inactive,–,–,–,inactive,–,–
OC(c1ccc(Cl)cc1)(c1ccc(Cl)cc1)c1cccnc1,inactive,30.6 µM (active),inactive,38.6 µM (active),inactive,inactive,–,inactive,–,inactive,–,–,–,–,inactive,inactive,17.2 µM (active),–,inactive,–
CC1Sc2c(C(=O)O)c(=O)c3cc(F)c(N4CCNCC4)cc3n21 (stereo not given),inactive,inactive,inactive,–,inactive,inactive,inactive,inactive,–,inactive,inactive,inactive,inactive,inactive,inactive,inactive,inactive,inactive,inactive,inactive
